# About 83,000 compounds went through this panel and 20% of them were active in at least one assay; those are over-represented in the sample as a whole.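 Method: cells in 96-well plates; compound added at one concentration; 48 h incubation; percent growth measured; values under 10 scored active.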 Values without a mark were called inactive. The source made the active and inactive calls.
# Key:
# Assay in all cases: NCI-60 one-dose screen, 48 h (100 = growth as untreated, 0 = no growth, -100 = all killed)
# Conditions in all cases: 10 µM unless noted
# NCI-H23 lung = system: NCI-H23 lung
# NCI-H226 lung = system: NCI-H226 lung
# NCI-H322M lung = system: NCI-H322M lung
# HOP-62 NSCLC = system: HOP-62 NSCLC
# NCI-H460 lung = system: NCI-H460 lung
# NCI-H522 lung = system: NCI-H522 lung
# A549/ATCC NSCLC = system: A549/ATCC NSCLC
# 786-0 renal = system: 786-0 renal
# COLO 205 colon = system: COLO 205 colon
# DU-145 prostate = system: DU-145 prostate
# K-562 leukemia = system: K-562 leukemia
# MALME-3M melanoma = system: MALME-3M melanoma
# MDA-MB-231 breast = system: MDA-MB-231 breast
# RXF 393 renal = system: RXF 393 renal
# SF-268 CNS = system: SF-268 CNS
# SF-295 CNS = system: SF-295 CNS
# SF-539 CNS = system: SF-539 CNS
# UACC-257 melanoma = system: UACC-257 melanoma
# HOP-92 NSCLC = system: HOP-92 NSCLC
# M14 melanoma = system: M14 melanoma
SMILES,growth (NCI-H23 lung),growth (NCI-H226 lung),growth (NCI-H322M lung),growth (HOP-62 NSCLC),growth (NCI-H460 lung),growth (NCI-H522 lung),growth (A549/ATCC NSCLC),growth (786-0 renal),growth (COLO 205 colon),growth (DU-145 prostate),growth (K-562 leukemia),growth (MALME-3M melanoma),growth (MDA-MB-231 breast),growth (RXF 393 renal),growth (SF-268 CNS),growth (SF-295 CNS),growth (SF-539 CNS),growth (UACC-257 melanoma),growth (HOP-92 NSCLC),growth (M14 melanoma)
O=C=Nc1ccc(Br)cc1,101%,98.8%,100%,119%,103%,100%,113%,95.5%,111%,107%,99.6%,108%,108%,103%,111%,94.8%,110%,110%,–,–
c1ccc2c(c1)sc1ccccc12,99.8%,94.7%,95.7%,97.7%,109%,98.9%,–,105%,98.6%,110%,105%,84%,93.8%,107%,109%,101%,93.9%,109%,74.7%,94%
O=C1CCCCC1CN1CCCCC1 (stereo not given),99.6%,104%,94.6%,93%,101%,84.3%,94.9%,106%,–,100%,119%,86.2%,116%,121%,97.7%,97.2%,97%,96.2%,97.2%,109%
CN1[C@@H](CC(=O)c2ccccc2)CCC[C@H]1CC(=O)c1ccccc1,97.2%,96.7%,110%,110%,115%,86.9%,93.8%,108%,114%,108%,102%,–,111%,119%,102%,97.2%,111%,98.1%,111%,104%
COc1cc(-c2ccc(N)c(OC)c2)ccc1N,101%,110%,84.4%,95.5%,114%,131%,108%,106%,120%,103%,138%,78.1%,103%,–,103%,104%,110%,134%,110%,113%
COC(=O)CCP(CCC(=O)OC)c1ccccc1,102%,104%,107%,111%,111%,102%,96.8%,102%,118%,110%,111%,–,117%,108%,103%,99.4%,101%,99.7%,109%,101%
CCCn1cc2c3c(cccc31)[C@H]1C[C@@H](C)CN(C)[C@@H]1C2,77%,93.4%,89.4%,86.4%,95.7%,85.9%,96%,81.7%,–,99.8%,–,–,78.3%,86.6%,94.8%,–,85.1%,78.6%,29.7%,89.3%
CCOC(=O)c1ccccc1C(=O)OCC,109%,94.6%,97.8%,92.6%,112%,61.1%,99.2%,96.4%,120%,118%,–,102%,93.3%,121%,110%,83.5%,107%,91.3%,89.4%,103%
c1ccc(CCN2CCCCC2)nc1,103%,101%,106%,95.6%,114%,101%,95.7%,101%,106%,–,97.6%,141%,97.8%,114%,103%,98%,102%,108%,91.7%,99.5%
CCCCOCCOP(=O)(OCCOCCCC)OCCOCCCC,101%,90.6%,120%,91.6%,99.3%,100%,–,110%,105%,115%,88.3%,111%,99%,100%,98.5%,103%,99.6%,–,111%,106%
COc1ccc(N)cc1OC,105%,107%,114%,104%,119%,103%,105%,102%,109%,–,129%,129%,87.1%,125%,106%,93.9%,110%,107%,91.2%,109%
CC1=CC(=O)CCC12CCOC2=O (stereo not given),102%,101%,96.4%,99.5%,102%,96.1%,97.8%,93.9%,116%,106%,97.1%,89.9%,–,108%,103%,95.8%,92.9%,97.9%,102%,102%
O=NN1CCCCC1,104%,109%,128%,102%,116%,–,102%,103%,107%,107%,121%,120%,95.9%,118%,96.1%,119%,91.8%,97.8%,110%,103%
COc1ccc(N)cc1N,96.8%,103%,96.1%,95.5%,107%,–,118%,102%,121%,120%,115%,117%,99%,–,128%,105%,92.8%,–,85.7%,–
O=C(O)C(F)F,107%,89.9%,114%,86.9%,89.2%,101%,–,106%,105%,107%,92.4%,102%,98.9%,97.1%,98.9%,101%,97.1%,–,107%,107%
C/C=C(/C)C(=O)O[C@H]1CC[C@@]2(C)[C@@H]3CC[C@H]4[C@]5(O)C[C@H](O)[C@@]6(O)[C@@H](CN7C[C@@H](C)CC[C@H]7[C@@]6(C)O)[C@]5(O)C[C@@]42O[C@@]13O,106%,102%,97.9%,-56.5% (active),110%,–,94%,89.9%,118%,138%,136%,92.7%,130%,108%,116%,100%,111%,102%,–,–
COCC1OC2OC3C(COC)OC(OC4C(COC)OC(OC5C(COC)OC(OC6C(COC)OC(OC7C(COC)OC(OC8C(COC)OC(OC1C(O)C2O)C(O)C8O)C(O)C7O)C(O)C6O)C(O)C5O)C(O)C4O)C(O)C3O (stereo not given) (tested in a mixture with another compound),102%,102%,134%,–,109%,109%,109%,139%,127%,113%,99.5%,127%,115%,129%,105%,111%,111%,117%,–,–
